Measured values as given in PubChem BioAssay AID1508600 (Functional Genomics Laboratory (NCATS/FGL), 2020).
Among all 53,000 sequences or so, about 3,700 (7%) were called active. The sample as a whole holds a higher share of actives than the screen did. A number with no mark means an inactive call.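 How the source made its calls: active means gene knockdowns whose robust z-score for IL-1 alpha signal is at least 2 or at most -2, so actives lie on both sides; inactive means the rest.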

Experiment: Components of the Cytosolic LPS Sensing Pathway: Gene Identification via Genome-wide siRNA Screen;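 further: robust z of the log signal after scaling to non-targeting control siRNA wells of the plate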
Settings: RAW264.7 macrophages, IL-1a HTRF, actives lie on both sides, screened at 100 nM (by protocol), cells primed 5 h with Pam3CSK4 first
Summary of the method: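 RAW264.7 mouse macrophages reverse-transfected with single siRNAs (100 nM final) for 48h, primed with Pam3CSK4 for 5 hours, then transfected with LipidA for 24 hour. Supernatant IL-1a read by HTRF; values normalized to negative-control median, log-transformed robust z-scores.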

Sequence | z-score
GGGUUCAAGAUAUCAAGUATT against 4933434E20Rik | 1.23
GGACCAGUUAUCCUCACUGTT against Eapp | -0.514
GGCAAUCCCAUAGAGGCUGTT against Mief2 | -2.64 (active)
GGUAUUCACACUGAAGCCCTT against H2-DMa | 0.108
GCUUCUUCUGUGAACUUCCTT against Olfr854 | -0.939
GGAAUUGUUAAUUGUGGGATT against Stau2 | -2.25 (active)
CCAUUUUUCCUACGUGGGUTT against Zfand2a | 0.449
GGUUCAGUUUGGAAAUGAATT against Rbm26 | 0.809
CCAUUUGAUCAAGCUUUAGTT against Spock3 | 0.0957
GCAAUGGACUACUGCUGCUTT against Olfr704 | -2.26 (active)
GGAUGUUUUCCCGACAAGATT against Angptl1 | -1.27
GGUGCAAUCGUGUUGAGCUTT against Dap3 | 1.06
GGUGAGUUAUAAAAGACCATT against Pex12 | -0.0509
GGAUUUCACUUGAGAAUGATT against Grem1 | -0.905
GGAAGUGAUUCUGCUAUGUTT against Cenpn | -1.69
GGCACCUAUGAGGUUCUAUTT against Sec16b | -0.615
GCAUCACUGCCACAGUGCATT against Olfr159 | -0.133
GCGUACGUUCUCCUAACAUTT against Hbs1l | -1.9
GGGACUCAGUGUUUAUUGATT against Thsd4 | 0.216
GGCGAGAAAUUCUUCACAUTT against Plxna3 | -1.51
UGCCACUGCCAAAAAAUAATT against Tex18 | -0.838
GAAGCUAGAAGAGAUUAAATT against Cep41 | 0.821

Sequence | z-score
GGUGUGUGCAGGACUAAAUTT against Cacng3 | 0.955
CGCAAGAUACCAACACUUATT against Flad1 | -0.487
GGAUAAUGUGAAGUUCAAGTT against Rpl38 | 0.493
CCUACUGUCUAAGAAUACATT against Olfr1138 | -1.65
GGAAAAAAGCCUCAUCGGATT against Wdr63 | 0.676
GGAUCAAAUUCUACCUUAGTT against Tbc1d5 | -0.595
CCUUAUUACACACACCCUGTT against Gja3 | 0.398
GGCGGGUUUGCUGAAUAACTT against Lrrc26 | 2.43 (active)
CCAAUGCCGCCAGAAGUUATT against Siah2 | 0.295
GGAUGCAGAGACCUAUUUCTT against Cacng5 | -0.158
GGAUAACCCUCAGAAGUCCTT against Was | 0.664
CCCUGUAACCAAUAAGAAGTT against Snrpa1 | -0.401
GCUUGGGUAAUAGAAAUCATT against Btnl1 | 0.6
CGAGCAAUGUUAAAAAUGATT against Slain2 | -0.993
CUUUUACACCAUCAUGACGTT against Mrgpra5 | -2.06 (active)
GCGAUUGAGCAGUGAAUAATT against Fam216b | 1.06
CCGUGGACUAUAACAACUCTT against Mgat5b | 1.61
GGACAAGAAUUGGAACAAATT against Zfp84 | 1.43
GGCUGCUAUCAUGGAAUUATT against Ppp2cb | 0.924
CCUAUUAUAGGACAAAGUATT against Efhc2 | -0.54
GCCGGGAGAAAUAAAUGGUTT against Mif | -0.654
CCAAUAACUACUCAUACCCTT against Ints1 | 0.105

Sequence | z-score
GGUCUUCAGAAUCCUCAAUTT against Ap1g2 | -0.4
GGUUGGUUCUUACUUGAAATT against Mindy3 | 0.613
GGCAUUGAAGGAAGUGAUCTT against Psmg3 | -2.9 (active)
GGUCACACCCAUAAACUAATT against B630019K06Rik | -0.167
GGAAGUGUAUUCAAGAAGUTT against Tapt1 | 3.02 (active)
GGUGAACAGAAGGACAGAUTT against Gm4736 | 0.479
GGAAAUGGAGAAAUAUGCATT against Plod3 | -0.167
GAAGAGACCUUCACAAAGUTT against Hnrnpll | -1.52
CGAUGAUAAAACGAACAAGTT against Plppr5 | 2.78 (active)
CCUGCACACCAAGUAUCUGTT against Ccl6 | -0.252
GCUGAAAACUAGUCAGUCCTT against Epn3 | -1.07
GGACAUUUUAGUUGUCUUGTT against Slc38a4 | -0.607
CCACAAGUUCACUAAGGAGTT against Six3 | 0.193
CCGAUUUCCACAUCUGUCATT against Fam104a | -2.45 (active)
GGUGUCAUUCACAAAAACUTT against Csnk1g1 | -1.09
CCUAACGGUCAGAAGUUGATT against Ccng1 | 0.39
GCAGGAUGUGACAGAUACATT against Pdcd2 | 0.185
GGAAAUGAACUCAUAGCCATT against Olfr121 | 0.0495
GGAUGGCAUGUCCUUCCAATT against Elf3 | 2.85 (active)
GCAUUAUGUCAGUAGCUCATT against Snrpb | -3.47 (active)
GGAACUGCUUACGAAAUACTT against Lama4 | -2.33 (active)
UCAGCGAGCUUUAACCUUUTT against Olfr1028 | 0.26

Sequence | z-score
GCAAAGGAGGCUUCUAUUGTT against Olfr380 | -0.803
GGGCUUUCACACAAUCCCUTT against Kcns1 | -0.362
GCUGGUACAAGGUGUUUGATT against Pqbp1 | 0.825
AACAUGUCCAACCUAGGCATT against Lefty1 | -1.44
GGACCCAGCUCCUGUACAUTT against Ypel3 | 2.31 (active)
GGCAGAUGAUCCCGGGAUUTT against Clvs1 | 0.545
CGAAUCCUUAGUUGAAGAATT against Fastkd1 | 1.18
UAUACCUUAGUGCUGAGGGTT against Olfr736 | -1.02
GGUCUGAUAACUCUGGAGGTT against Snf8 | -0.0859
GGGUAGCUUUAAAUAAAGGTT against Olfr801 | 2.47 (active)
CCAGAAACGAUGCAUUCAUTT against Olfr124 | 2 (active)
GCUUGUGCCAAGCAUUCUUTT against Rdh1 | 0.861
GGAUCUCAAUGUUCACUUGTT against Bpifb2 | -0.817
CGUGGUCAUCUGGUAUGAGTT against Zfp653 | 2.53 (active)
GGAGGAUACAGUGGAGGGATT against Fbxl19 | 2.81 (active)
CCCUAACUUAAUAAAACCUTT against Triobp | -2.41 (active)
GGCAGAAGAGUGGUACUUUTT against Fyn | -1.63
CGACCUAUUAGAGAGCAACTT against Zfp248 | 2.58 (active)
UUCCCACUCUGACUAUUUUTT against Olfr970 | -0.0332
GGCUCUUGAAAAAAACCCATT against Utp11 | 0.441
GGUGUCUGCGUGAAGAUCATT against Cacng8 | 2.81 (active)
GGGUGCAUUUUAAAUACUATT against Spred2 | 0.73

Sequence | z-score
GGAUAACAGCAAGCUGGCGTT against Taldo1 | -0.585
CGUUUUCAGAGAUGUGCGCTT against Cmtm5 | -1
GGACCACCGUGAUCAACAUTT against Ifitm2 | 0.215
GGGUCCCAAACAAUAACUUTT against Aebp1 | 1.7
GGUGUGAGUGUAAGUUUAUTT against Wnt16 | 1.1
GCUUAAACCGCCUAUGUUCTT against Spcs1 | 0.782
GGACUUCUUAACCGCCCUGTT against Sirt5 | 0.355
GUGCAGGUCCUAAUCUGAATT against Asb1 | 2.15 (active)
GGUCAUAGCUUAGAAGGUGTT against Rhov | -0.233
CCUAUGUGUACUUCAUCCUTT against Elovl1 | 2.93 (active)
GGAAAUUGCUCAAAAAAGGTT against Asb3 | 0.725
GGCAGGCAAUUCAAACAAUTT against Orm1 | -1.24
GGGCAGCUCAUGUCCUAUATT against Scfd2 | -0.421
CCAGAGAUUCCCACACGUCTT against Havcr1 | -1.37
GGUACAAUGAAAGUCUCACTT against Cnot6 | -0.0743
GGAUGUUGUUUAUCGAGGATT against Med21 | -0.572
CUUAGACCCAAUUCAAUUCTT against Zfp667 | -0.0845
GCUCAGAGCAUGUUGGUGGTT against Dstyk | -0.805
GAUCUGGUAUGUUUGUGACTT against Olfr1414 | -1.14
GCUACAGGGAAAAAGUUCCTT against Olfr994 | 0.383
